Assay results from PubChem BioAssay AID1376 (SRMLSC, 2008).
The whole screen tested about 220,000 compounds, of which about 530 (0.24%) were called active. Rule as the data show it: active = inhibition above about 13%; inconclusive = no clear call, values can overlap the other calls; inactive = below that. This excerpt belongs to a sample that is enriched for actives. Potency and affinity values are given separately.

Target: Bifunctional protein GlmU (Mycobacterium tuberculosis (strain ATCC 25618 / H37Rv)) (UniProt P9WMN3)
Sequence (P9WMN3 whole entry, looked up): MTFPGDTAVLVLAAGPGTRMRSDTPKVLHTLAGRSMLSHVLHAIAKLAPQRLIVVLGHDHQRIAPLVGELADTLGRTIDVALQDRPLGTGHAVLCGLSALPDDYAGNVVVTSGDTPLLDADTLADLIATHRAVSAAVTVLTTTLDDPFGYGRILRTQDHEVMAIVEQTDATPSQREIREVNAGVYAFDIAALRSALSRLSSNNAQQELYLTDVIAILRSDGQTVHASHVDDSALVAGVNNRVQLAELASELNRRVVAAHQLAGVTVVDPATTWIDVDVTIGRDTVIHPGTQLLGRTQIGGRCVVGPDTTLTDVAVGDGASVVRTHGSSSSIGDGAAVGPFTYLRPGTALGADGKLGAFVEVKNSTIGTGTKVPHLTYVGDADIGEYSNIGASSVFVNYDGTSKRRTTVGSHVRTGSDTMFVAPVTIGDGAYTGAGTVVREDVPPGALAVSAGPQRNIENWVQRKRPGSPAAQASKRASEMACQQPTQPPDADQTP
Experiment: inhibition of mycobacterial GlmU enzyme – biochemical, glucosamine-1-phosphate acetyltransferase (AID 1376);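 also: 0% = complete reaction with vehicle and 100% = reaction without substrate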
Details: M. tuberculosis GlmU acetyltransferase enzyme assay; hits give high values;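 tested at 30 µM in the primary screen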

| SMILES | inhibition |
| --- | --- |
| Cn1cnnc1SCc1cccc(Br)c1 | 2.34% (inactive) |
| Cc1cc2nccc(-c3ccco3)n2n1 | 13.6% (active) |
| CC1=C(C#N)C(=O)N(C2CCS(=O)(=O)C2)C(=O)/C1=C\c1ccc(C)o1 (stereo not drawn) | 5.88% (inactive) |
| Nc1cc(C(=O)O)ccc1Nc1ccccc1 | -4.84% (inactive) |
| Cc1ccccc1C(=O)N1CCN(c2ccc([N+](=O)[O-])c(NCc3cccnc3)c2)CC1 | 14.5% (active) |
| COC(=O)c1cc(Cl)nc2ccccc12 | 5.71% (inactive) |
| O=C(NCc1ccco1)c1ccc2c(c1)C(=O)c1ccccc1-2 | -0.25% (inactive) |
| Cc1ccccc1-c1nnc(SCC#N)o1 | 5.25% (inactive) |
| Cc1ccc(C(=O)NCC(=O)OCC(=O)c2ccc(C)c([N+](=O)[O-])c2)cc1 | -3.78% (inactive) |
| Nc1ccc(S(=O)(=O)N2CCCC2)cc1Cl | 0.44% (inactive) |
| O=C(NCc1ccc2c(c1)OCO2)C1CC(c2cccc(Br)c2)=NO1 (stereo not drawn) | 5.45% (inactive) |
| CCCCOc1ccc(C2CCC(C(C)=O)C(C)C2)cc1 (stereo not drawn) | 13.4% (active) |
| N#Cc1ccccc1OCC(=O)C1CC1 | 5.73% (inactive) |
| N#Cc1ccccc1CN1C(=O)S/C(=C/c2cccn2-c2cccc(C(=O)O)c2)C1=O | 2.69% (inactive) |
| O=c1/c(=C/c2ccccn2)sc2nc3ccccc3n12 | 3.31% (inactive) |
| CC(C)S(=O)(=O)c1nsc2nc(=O)c(/C=C3\C=Nc4ccccc43)c(N)n12 | 14.9% (active) |
| CCOC(=O)C1CCN(c2nc(N)c3c(N)nc(SCC(=O)O)cc3c2C#N)CC1 | 14.2% (active) |
| CNS(=O)(=O)c1c(C)cc(C)c(N(C)S(=O)(=O)c2ccccc2)c1C | 4.09% (inactive) |
| O=[N+]([O-])c1ccc(Oc2ccc(S(=O)(=O)N3CCCCC3)cc2)cc1 | -0.28% (inactive) |
| O=C(Nc1ccccc1)c1ccccc1N=Cc1ccccc1O | -2.01% (inactive) |
| Cc1[nH]c2ccccc2c1C(=O)CSc1nc2ccccc2[nH]1 | 2.48% (inactive) |
| CCCOc1ccc(C2NC(=O)NC2=O)cc1 (stereo not drawn) | 1.13% (inactive) |
| COc1cc2c(cc1O)C(SC)=NC(C)(C)C2 | 14.9% (active) |
| CC(=O)Nc1cccc(NC(=O)c2ccc([N+](=O)[O-])cc2Cl)c1 | -7.61% (inactive) |
| O=C(Nc1ccc(Cl)cc1)c1ccc2nsnc2c1 | 4.02% (inactive) |

| SMILES | inhibition |
| --- | --- |
| CCOc1ccc(/C=C(\C#N)C(=O)Nc2cccnc2)cc1 | -3.21% (inactive) |
| Cc1sc2nc(C3CCCCC3)nc(SCC(=O)N3CC(=O)Nc4ccccc43)c2c1C | -0.32% (inactive) |
| CCN(CC)S(=O)(=O)c1cc(NC(=O)COC(=O)CCC(=O)c2cccs2)ccc1C | 1.97% (inactive) |
| CCCOC(=O)CSc1nc(N)c(C#N)c(-c2ccco2)c1C#N | 2.41% (inactive) |
| O=C(O)CC(C(=O)O)N1C(=O)/C(=C/C=C/c2ccco2)SC1=S (stereo not drawn) | 17.9% (active) |
| COc1ccc(CN2CCOCC2)c(C)c1C | -2.85% (inactive) |
| C=CCc1cc(/C=C/c2nc(O)c([N+](=O)[O-])c(=O)[nH]2)cc(OC)c1O | 14.5% (active) |
| Cn1nc(-c2ccccc2)c(C(=O)NC(C(=O)O)c2ccccc2)c1Cl (stereo not drawn) | 1.91% (inactive) |
| Cc1cc(C)nc(NN=C2CCCC2)n1 | -4.71% (inactive) |
| CCn1c2ccccc2c2cc(NC(=O)CSc3nnc(-c4cccc(OC)c4)n3N)ccc21 | 14.2% (active) |
| CCc1ccc(C(=O)CN2CCSC2=N)cc1 | -4.03% (inactive) |
| COc1ccc(C(c2c(O)c3ccccc3oc2=O)c2c(C)n(C)n(-c3ccccc3)c2=O)cc1 (stereo not drawn) | 1.51% (inactive) |
| Cc1ccc(NC(=O)CN2C(=O)S/C(=C\c3cc(C)n(-c4cccc(C(=O)O)c4)c3C)C2=O)cc1 | 0.24% (inactive) |
| CCN1CCN(c2cc3c(nn2)Oc2ccccc2N3C)CC1 | 0.59% (inactive) |
| O=C(O)c1ccc2c(c1Sc1ccccc1)C(=O)c1ccccc1C2=O | 7.96% (inactive) |
| O=C(c1ccccc1)N1CCN=C1c1ccccc1 | 3.08% (inactive) |
| CCC(=O)Nc1sc(C(=O)Nc2ccccc2OC)c(C)c1C(=O)OC | 7.34% (inactive) |
| Oc1ccc(/C=N/N(Cc2ccccc2)c2ccccc2)c(O)c1O | 13.5% (active) |
| O=C(Nc1cccc(O)c1)c1cc2nc(-c3ccccc3)cc(-c3ccccc3)n2n1 | 1.52% (inactive) |
| Cc1cc(C(=O)N/N=C/c2sc(N3CCOCC3)nc2-c2ccccc2)c(C)o1 | 6.62% (inactive) |
| O=C(O)C1Nc2c(O)cccc2C2C=CCC12 (stereo not drawn) | 33.7% (active) |
| Cc1nnsc1C(=O)Nc1ccc(Cl)cc1 | 5.53% (inactive) |
| O=C(/C=C/c1ccco1)Nc1ccccc1C(=O)Nc1cccc(C(=O)O)c1 | 3.1% (inactive) |
| O=C(Nc1ccccc1N1CCOCC1)c1ccc(Cl)c(S(=O)(=O)NCc2ccco2)c1 | 0.84% (inactive) |
| Cc1ccc(S(=O)(=O)N2CCN(c3ccccn3)CC2)cc1 | 3.12% (inactive) |

| SMILES | inhibition |
| --- | --- |
| O=C(Cn1ccc([N+](=O)[O-])n1)N1CCCCCC1 | -1.9% (inactive) |
| O=C(CN(Cc1ccccc1)C(=O)c1cc2c(s1)CCC2)NCc1cccs1 | 14.9% (active) |
| O=C(O)c1cc(O)ccc1-c1ccc(O)cc1 | 0.42% (inactive) |
| Cc1ccc(-c2nnn(CC(=O)N(Cc3ccco3)C(C(=O)NC(C)(C)C)c3ccncc3)n2)o1 (stereo not drawn) | 6.52% (inactive) |
| CCOC(=O)CC(=O)CSc1nc(-c2cccnc2)ccc1C#N | 2.76% (inactive) |
| Cc1cc2c3ccccc3ncn2n1 | 4.82% (inactive) |
| Cc1cccc(Cn2cccc2/C=C2/C(=N)N3C=CSC3=NC2=O)c1 | -1.25% (inactive) |
| CC(=O)NC(=O)NC1OC(=O)C(Cl)=C1Cl (stereo not drawn) | 2.53% (inactive) |
| S=c1[nH]nc(COc2ccccc2)n1/N=C/c1ccco1 | 3.61% (inactive) |
| COc1ccc([N+](=O)[O-])c(S(=O)(=O)c2ccccc2)n1 | 11.9% (inactive) |
| COc1ccccc1C1=NNC(=NCc2ccccc2)SC1 | -1.42% (inactive) |
| CC(C)c1nnc(NC(=O)CCC(=O)N2CCN(Cc3ccccc3)CC2)s1 | 3.04% (inactive) |
| O=c1c(C(c2c(O)nc3n(c2=O)CCS3)c2cccc3ccccc23)c(O)nc2n1CCS2 | 15.3% (active) |
| Cc1cc(C(=O)NC(C)c2ccccc2)c2cc(F)ccc2n1 (stereo not drawn) | 2.48% (inactive) |
| COc1ccc(C2CC(c3ccc(OC)cc3)n3nc(N)nc3N2)cc1 (stereo not drawn) | 1.16% (inactive) |
| CCN(CC)c1ccc(C=C2C(=O)OC3(CCCCC3)OC2=O)cc1 | -3.43% (inactive) |
| O=C(OCC(=O)c1ccc[nH]1)c1ccc(S(=O)(=O)N2CCCCCC2)cc1 | -6.95% (inactive) |
| O=S1(=O)c2ccccc2N=NN1Cc1ccc(Cl)cc1 | 8.76% (inactive) |
| CCOC(=O)C1=C(C)C(c2ccc(OC)cc2)NC(=O)N1 (stereo not drawn) | -6.08% (inactive) |
| N#CCCn1cc(C(=O)Nc2ccccc2Br)c(-c2cc3ccccc3o2)n1 | -0.21% (inactive) |
| CCOC(=O)c1nnn(-c2nc(OC)nc(N3CCCCC3)n2)c1-c1ccccc1 | 1.53% (inactive) |
| COC1=C(OC)C(=O)C(CCCCCCCCCCO)=C(C)C1=O | -5.02% (inactive) |
| Cc1ccc(N2C(=O)NC(=O)/C(=C\c3ccc([N+](=O)[O-])o3)C2=O)cc1 | 12.4% (inactive) |
| O=C(O)C1CCCCC1C(=O)Nc1ccccc1Cl (stereo not drawn) | -0.88% (inactive) |
| COc1ccc(CN(CC2CCC(C(=O)O)CC2)C(=S)Nc2ccc(C)c(Cl)c2)cc1 (stereo not drawn) | 5.02% (inactive) |

| SMILES | inhibition |
| --- | --- |
| Cc1ccc(NC(=O)C2c3ccccc3Oc3ccccc32)nc1 | -2.94% (inactive) |
| O=C(O)C1C2C=CC(C2)C1C(=O)N1CCOCC1 (stereo not drawn) | -2.63% (inactive) |
| Cc1ccc(-c2cc(O)cc3sc(=O)oc23)cc1C | -5.89% (inactive) |
| CC(C)=C1C(=O)NN(c2cccc(Cl)c2)C1=O | 3.03% (inactive) |
| CN(C)S(=O)(=O)c1ccc(=S)[nH]c1 | 1.27% (inactive) |
| CC1(C)CC(=O)C2=C(C1)NC(=O)C21C(C(=O)OC(C)(C)C)=C(N)Oc2ccc(Br)cc21 (stereo not drawn) | 4.2% (inactive) |
| CCCNC(=O)c1ccc(CNc2c(N3CCC(C(=O)OCC)CC3)c(=O)c2=O)cc1 | -8.96% (inactive) |
| COc1ccc(C(=O)CSc2nnc(-c3ccco3)c(-c3ccco3)n2)cc1 | 12.8% (active) |
| C=CCOc1ccc(Br)cc1/C=N/O | -4.35% (inactive) |
| CC(C)Cc1nnc(NC(=O)c2cc(-c3ccccc3)nc3ccccc23)s1 | 0.66% (inactive) |
| O=C(CN(C(=O)c1cc2c(s1)CCC2)C1CCCC1)NCc1cccs1 | 5.33% (inactive) |
| CC1=NOC(=O)/C1=C\c1ccc(-c2ccc(Cl)c(C(=O)O)c2)o1 | 19.4% (inactive) |
| CCOC(=O)CSc1nc2ccccc2c(=O)n1CC1CCCC1 | -1.38% (inactive) |
| COc1ccc(C(=O)C2CCCN(C(=O)Cc3c(C)noc3C)C2)cc1OC (stereo not drawn) | -6.51% (inactive) |
| CN1CCN(C(c2cccnc2)c2ccc3cccnc3c2O)CC1 (stereo not drawn) | -1.35% (inactive) |
| CC(C)N(Cc1ccccc1)C(=O)Cn1c(=O)cnc2ccccc21 | -0.29% (inactive) |
| Cc1c(Br)c(=O)oc2c(Br)c(O)ccc12 | 4.5% (inactive) |
| Cc1ccc2c(c1)sc1nc(=O)n(-c3ccc(Cl)cc3)c(=O)n12 | 2.07% (inactive) |
| O=c1cc[nH]c2c(Cl)cccc12 | 17.7% (active) |
| CCOC(=O)C1(C)C=C(Nc2ccc(NC(C)=O)cc2)C(=O)N1c1ccc(NC(C)=O)cc1 (stereo not drawn) | 14.8% (active) |
| Cc1ccc(NC(=O)CN2C(=O)S/C(=C/c3ccc(O)c([N+](=O)[O-])c3)C2=O)cc1C | 14.8% (active) |
| O=C(O)c1ccc(Oc2c(C(F)(F)F)oc3cc(O)ccc3c2=O)cc1 | -3.31% (inactive) |
| Cc1cc(=O)cc(C)n1-c1ccc(Cl)cc1 | 1.93% (inactive) |
